# Assay results taken from publication PMC7862700, “An all-to-all approach to the identification of sequence-specific readers for epigenetic DNA modifications on cytosine”.
# Columns and labels:
# Assay in all cases: DAPPL (digital affinity profiling via proximity ligation, sequencing); 10 mM Tris-HCl pH 7.5, 50 mM NaCl, 1 mM DTT, 4% glycerol, room temperature, 30 min; GST-TFs on glutathione beads, 16-mer random dsDNA library, 0.1% formaldehyde crosslink after washing; high values mean tight binding
# FEV = target: T1, FEV (Homo sapiens, UniProt Q99581 1-238); conditions: protein: recombinant; tags: N-terminal GST; dsDNA, one strand shown
# T1 sequence: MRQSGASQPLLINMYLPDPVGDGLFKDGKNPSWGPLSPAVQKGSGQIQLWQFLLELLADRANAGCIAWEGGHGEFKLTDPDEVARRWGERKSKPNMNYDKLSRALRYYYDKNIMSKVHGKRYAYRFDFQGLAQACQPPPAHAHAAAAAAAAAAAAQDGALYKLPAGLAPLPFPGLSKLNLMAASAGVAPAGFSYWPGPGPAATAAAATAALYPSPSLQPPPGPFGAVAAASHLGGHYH
# Procedure, shortened: (§1)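 In yeast, human transcription factors were expressed with a GST fusion, then pulled down on glutathione beads and given DNA barcodes. Pooled with a tag-only sample, they were exposed to 200 nmole of a 16-mer random double-stranded DNA library (Tris/NaCl/DTT/glycerol buffer, room temperature, 30 min), washed, crosslinked with 0.1% formaldehyde, proximity-ligated using BsaI/T4 ligase for 1 h at 37 °C, PCR-amplified and read on an Illumina NextSeq500. Each hexamer's frequency of reads for a factor, divided by the matching frequency for the tag-only sample, gives the binding signal.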
# ETV5 = ETV5 (Homo sapiens, UniProt P41161 1-510); conditions: protein: recombinant; tags: N-terminal GST; dsDNA, one strand shown
# Procedure, shortened: as §1
# HSF1 = HSF1 (Homo sapiens, UniProt Q00613 1-529); conditions: protein: recombinant; tags: N-terminal GST; chain copies: 3; dsDNA, one strand shown
# Procedure, shortened: as §1
# SPIC = target: T2, SPIC (Homo sapiens, UniProt Q8N5J4 1-248); conditions: protein: recombinant; tags: N-terminal GST; dsDNA, one strand shown
# T2 sequence: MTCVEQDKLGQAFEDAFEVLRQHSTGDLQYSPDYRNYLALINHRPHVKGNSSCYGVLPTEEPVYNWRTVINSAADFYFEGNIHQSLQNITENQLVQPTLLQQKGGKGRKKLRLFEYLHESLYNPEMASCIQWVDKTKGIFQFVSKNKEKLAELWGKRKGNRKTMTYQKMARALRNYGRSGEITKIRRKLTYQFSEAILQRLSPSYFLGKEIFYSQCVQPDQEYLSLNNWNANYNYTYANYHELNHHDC
# Procedure, shortened: as §1
# ELF4 = ELF4 (Homo sapiens, UniProt Q99607 1-663); conditions: protein: recombinant; tags: N-terminal GST; dsDNA, one strand shown
# Procedure, shortened: as §1
# ELK4 = target: T3, ELK4 (Homo sapiens, UniProt P28324-2 1-405); conditions: protein: recombinant; tags: N-terminal GST; dsDNA, one strand shown
# T3 sequence: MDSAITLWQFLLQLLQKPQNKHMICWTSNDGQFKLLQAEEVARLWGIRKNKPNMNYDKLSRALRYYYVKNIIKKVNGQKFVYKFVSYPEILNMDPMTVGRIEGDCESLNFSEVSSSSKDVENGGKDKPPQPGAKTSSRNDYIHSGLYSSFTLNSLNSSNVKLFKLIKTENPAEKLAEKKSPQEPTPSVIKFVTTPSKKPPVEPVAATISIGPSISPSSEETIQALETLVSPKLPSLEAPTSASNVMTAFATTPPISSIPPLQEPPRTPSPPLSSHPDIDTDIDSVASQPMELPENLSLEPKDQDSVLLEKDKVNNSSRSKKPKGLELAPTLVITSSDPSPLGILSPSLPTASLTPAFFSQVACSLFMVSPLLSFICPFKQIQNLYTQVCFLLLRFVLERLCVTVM
# Procedure, shortened: as §1
# ETV2 = target: T4, ETV2 (Homo sapiens, UniProt O00321 1-342); conditions: protein: recombinant; tags: N-terminal GST; dsDNA, one strand shown
# T4 sequence: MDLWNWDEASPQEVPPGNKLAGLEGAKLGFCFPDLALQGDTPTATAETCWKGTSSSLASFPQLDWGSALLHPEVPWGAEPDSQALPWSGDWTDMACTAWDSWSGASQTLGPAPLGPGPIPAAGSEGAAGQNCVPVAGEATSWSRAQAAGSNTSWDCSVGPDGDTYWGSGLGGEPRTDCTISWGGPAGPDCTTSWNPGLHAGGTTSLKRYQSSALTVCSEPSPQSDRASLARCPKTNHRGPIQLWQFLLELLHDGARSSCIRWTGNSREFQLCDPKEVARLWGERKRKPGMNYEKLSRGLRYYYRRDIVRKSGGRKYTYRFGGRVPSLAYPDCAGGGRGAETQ
# Procedure, shortened: as §1
# ELF3 = target: T5, ELF3 (Homo sapiens, UniProt P78545 1-371); conditions: protein: recombinant; tags: N-terminal GST; dsDNA, one strand shown
# T5 sequence: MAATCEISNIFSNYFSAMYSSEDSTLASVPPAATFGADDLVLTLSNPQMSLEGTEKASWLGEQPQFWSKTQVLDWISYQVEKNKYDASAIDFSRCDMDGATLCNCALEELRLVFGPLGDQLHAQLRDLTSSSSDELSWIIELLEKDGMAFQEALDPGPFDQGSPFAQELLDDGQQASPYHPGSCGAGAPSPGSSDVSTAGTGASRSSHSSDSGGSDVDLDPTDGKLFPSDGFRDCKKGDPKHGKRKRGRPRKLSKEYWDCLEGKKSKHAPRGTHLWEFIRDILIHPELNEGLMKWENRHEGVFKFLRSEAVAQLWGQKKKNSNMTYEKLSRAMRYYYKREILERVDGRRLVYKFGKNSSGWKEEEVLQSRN
# Procedure, shortened: as §1
# CRX = CRX (Homo sapiens, UniProt O43186 1-299); conditions: protein: recombinant; tags: N-terminal GST; dsDNA, one strand shown
# Procedure, shortened: as §1
# ETV1 = ETV1 (Homo sapiens, UniProt P50549 1-477); conditions: protein: recombinant; tags: N-terminal GST; dsDNA, one strand shown
# Procedure, shortened: as §1
# ERF = target: T6, ERF (Homo sapiens, UniProt P50548 1-548); conditions: protein: recombinant; tags: N-terminal GST; dsDNA, one strand shown
# T6 sequence: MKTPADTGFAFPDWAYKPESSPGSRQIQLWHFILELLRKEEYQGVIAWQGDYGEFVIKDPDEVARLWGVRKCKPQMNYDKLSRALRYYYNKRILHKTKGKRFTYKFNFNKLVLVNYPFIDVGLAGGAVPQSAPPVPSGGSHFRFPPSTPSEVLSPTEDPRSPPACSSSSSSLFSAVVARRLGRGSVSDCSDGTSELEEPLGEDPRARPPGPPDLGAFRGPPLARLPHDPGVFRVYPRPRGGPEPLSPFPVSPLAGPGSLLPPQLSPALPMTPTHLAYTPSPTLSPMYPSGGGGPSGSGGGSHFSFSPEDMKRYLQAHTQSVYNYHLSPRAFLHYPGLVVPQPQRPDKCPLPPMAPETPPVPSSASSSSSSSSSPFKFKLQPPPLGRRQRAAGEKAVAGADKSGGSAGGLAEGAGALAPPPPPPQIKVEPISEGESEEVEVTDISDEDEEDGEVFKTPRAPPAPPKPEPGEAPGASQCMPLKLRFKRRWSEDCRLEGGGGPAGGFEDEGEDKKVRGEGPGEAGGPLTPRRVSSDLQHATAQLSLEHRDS
# Procedure, shortened: as §1
# ETV3L = target: T7, ETV3L (Homo sapiens, UniProt Q6ZN32 1-361); conditions: protein: recombinant; tags: N-terminal GST; dsDNA, one strand shown
# T7 sequence: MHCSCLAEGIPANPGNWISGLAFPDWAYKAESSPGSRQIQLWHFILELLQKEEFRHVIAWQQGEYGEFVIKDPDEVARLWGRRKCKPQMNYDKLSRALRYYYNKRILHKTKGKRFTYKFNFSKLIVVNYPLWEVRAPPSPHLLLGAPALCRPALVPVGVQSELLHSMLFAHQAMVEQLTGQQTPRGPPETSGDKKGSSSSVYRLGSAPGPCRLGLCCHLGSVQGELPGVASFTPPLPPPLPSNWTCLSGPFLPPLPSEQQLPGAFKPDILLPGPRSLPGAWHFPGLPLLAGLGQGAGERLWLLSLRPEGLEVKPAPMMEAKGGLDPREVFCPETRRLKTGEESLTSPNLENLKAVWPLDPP
# Procedure, shortened: as §1
# ETS2 = target: T8, ETS2 (Homo sapiens, UniProt P15036 1-469); conditions: protein: recombinant; tags: N-terminal GST; dsDNA, one strand shown
# T8 sequence: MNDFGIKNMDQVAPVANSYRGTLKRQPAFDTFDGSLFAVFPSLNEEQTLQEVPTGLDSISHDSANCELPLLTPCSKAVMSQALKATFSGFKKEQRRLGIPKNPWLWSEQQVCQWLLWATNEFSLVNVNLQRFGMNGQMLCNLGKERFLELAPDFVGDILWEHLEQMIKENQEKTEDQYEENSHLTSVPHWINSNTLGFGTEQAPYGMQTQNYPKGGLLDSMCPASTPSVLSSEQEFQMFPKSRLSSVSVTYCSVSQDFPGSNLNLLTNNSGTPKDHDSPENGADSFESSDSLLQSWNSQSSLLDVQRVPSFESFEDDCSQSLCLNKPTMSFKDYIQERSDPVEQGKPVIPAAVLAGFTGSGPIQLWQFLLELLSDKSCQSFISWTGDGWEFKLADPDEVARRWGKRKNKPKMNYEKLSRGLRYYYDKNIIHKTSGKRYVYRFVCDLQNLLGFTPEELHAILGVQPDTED
# Procedure, shortened: as §1
# SPDEF = target: T9, SPDEF (Homo sapiens, UniProt O95238 1-335); conditions: protein: recombinant; tags: N-terminal GST; dsDNA, one strand shown
# T9 sequence: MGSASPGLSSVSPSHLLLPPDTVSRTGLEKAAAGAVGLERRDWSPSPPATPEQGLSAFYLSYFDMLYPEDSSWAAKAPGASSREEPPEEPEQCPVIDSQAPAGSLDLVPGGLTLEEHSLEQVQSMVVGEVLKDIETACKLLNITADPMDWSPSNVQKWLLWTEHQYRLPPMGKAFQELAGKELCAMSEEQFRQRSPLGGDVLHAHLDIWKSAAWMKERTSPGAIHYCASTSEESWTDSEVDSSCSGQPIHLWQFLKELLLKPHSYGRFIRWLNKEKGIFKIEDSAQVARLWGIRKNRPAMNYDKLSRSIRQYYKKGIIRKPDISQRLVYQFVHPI
# Procedure, shortened: as §1
# ETV7 = target: T10, ETV7 (Homo sapiens, UniProt Q9Y603 1-341); conditions: protein: recombinant; tags: N-terminal GST; dsDNA, one strand shown
# T10 sequence: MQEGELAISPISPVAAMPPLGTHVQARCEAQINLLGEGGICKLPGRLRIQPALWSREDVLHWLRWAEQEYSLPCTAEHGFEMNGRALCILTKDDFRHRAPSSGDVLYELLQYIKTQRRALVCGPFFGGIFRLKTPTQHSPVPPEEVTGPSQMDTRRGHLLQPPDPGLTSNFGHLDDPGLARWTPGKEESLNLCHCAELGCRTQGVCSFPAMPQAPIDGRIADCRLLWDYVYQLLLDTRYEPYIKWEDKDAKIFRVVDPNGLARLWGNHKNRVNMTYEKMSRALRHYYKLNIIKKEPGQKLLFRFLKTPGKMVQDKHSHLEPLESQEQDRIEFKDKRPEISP
# Procedure, shortened: as §1
# ELF5 = target: T11, ELF5 (Homo sapiens, UniProt Q9UKW6-2 1-255); conditions: protein: recombinant; tags: N-terminal GST; dsDNA, one strand shown
# T11 sequence: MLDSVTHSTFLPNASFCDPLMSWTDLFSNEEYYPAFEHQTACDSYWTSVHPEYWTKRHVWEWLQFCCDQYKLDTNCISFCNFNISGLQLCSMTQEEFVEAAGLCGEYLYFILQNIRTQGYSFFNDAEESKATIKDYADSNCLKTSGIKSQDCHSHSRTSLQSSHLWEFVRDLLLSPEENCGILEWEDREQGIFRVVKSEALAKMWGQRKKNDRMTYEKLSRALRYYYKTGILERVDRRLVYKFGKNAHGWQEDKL
# Procedure, shortened: as §1
# ETV3 = target: T12, ETV3 (Homo sapiens, UniProt P41162-2 1-143); conditions: protein: recombinant; tags: N-terminal GST; dsDNA, one strand shown
# T12 sequence: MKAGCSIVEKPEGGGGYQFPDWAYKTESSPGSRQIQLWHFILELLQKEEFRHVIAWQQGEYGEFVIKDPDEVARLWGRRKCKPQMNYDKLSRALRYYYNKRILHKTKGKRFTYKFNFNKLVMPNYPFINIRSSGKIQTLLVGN
# Procedure, shortened: as §1
# ETV6 = ETV6 (Homo sapiens, UniProt P41212 1-452); conditions: protein: recombinant; tags: N-terminal GST; dsDNA, one strand shown
# Procedure, shortened: as §1
# ETV5, sequence (P41161 whole entry): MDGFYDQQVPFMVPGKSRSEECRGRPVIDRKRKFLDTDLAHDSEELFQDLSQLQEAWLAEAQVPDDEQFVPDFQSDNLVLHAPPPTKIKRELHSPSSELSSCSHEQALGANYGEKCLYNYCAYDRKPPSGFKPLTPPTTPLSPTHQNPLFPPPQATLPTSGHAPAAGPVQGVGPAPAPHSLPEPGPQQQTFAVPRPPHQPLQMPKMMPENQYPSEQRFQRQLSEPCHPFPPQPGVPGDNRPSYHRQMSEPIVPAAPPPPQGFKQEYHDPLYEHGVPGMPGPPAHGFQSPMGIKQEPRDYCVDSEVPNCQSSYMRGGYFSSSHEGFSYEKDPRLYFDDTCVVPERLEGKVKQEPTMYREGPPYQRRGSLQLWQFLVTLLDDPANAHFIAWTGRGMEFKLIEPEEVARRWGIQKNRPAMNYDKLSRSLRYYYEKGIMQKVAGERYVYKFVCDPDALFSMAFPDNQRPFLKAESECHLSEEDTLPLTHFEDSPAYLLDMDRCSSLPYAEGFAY
# ELF4, sequence (Q99607 whole entry): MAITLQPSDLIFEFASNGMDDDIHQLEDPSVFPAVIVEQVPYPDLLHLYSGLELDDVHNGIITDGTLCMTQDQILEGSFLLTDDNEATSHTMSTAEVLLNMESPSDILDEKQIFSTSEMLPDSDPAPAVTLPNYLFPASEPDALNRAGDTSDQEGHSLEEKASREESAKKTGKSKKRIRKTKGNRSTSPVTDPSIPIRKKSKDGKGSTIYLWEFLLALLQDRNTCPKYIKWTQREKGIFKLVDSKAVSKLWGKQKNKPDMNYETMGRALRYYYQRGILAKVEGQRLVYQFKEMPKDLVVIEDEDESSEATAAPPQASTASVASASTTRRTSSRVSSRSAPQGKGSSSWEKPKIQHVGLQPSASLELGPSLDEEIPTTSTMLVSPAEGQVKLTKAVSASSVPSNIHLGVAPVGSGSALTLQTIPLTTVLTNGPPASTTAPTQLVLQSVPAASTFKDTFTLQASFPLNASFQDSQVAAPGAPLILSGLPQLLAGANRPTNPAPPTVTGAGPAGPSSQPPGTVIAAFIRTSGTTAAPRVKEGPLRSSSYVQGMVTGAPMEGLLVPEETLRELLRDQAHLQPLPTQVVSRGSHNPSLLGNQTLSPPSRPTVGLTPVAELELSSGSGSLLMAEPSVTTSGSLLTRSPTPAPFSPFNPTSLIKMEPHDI
# CRX, sequence (O43186 whole entry): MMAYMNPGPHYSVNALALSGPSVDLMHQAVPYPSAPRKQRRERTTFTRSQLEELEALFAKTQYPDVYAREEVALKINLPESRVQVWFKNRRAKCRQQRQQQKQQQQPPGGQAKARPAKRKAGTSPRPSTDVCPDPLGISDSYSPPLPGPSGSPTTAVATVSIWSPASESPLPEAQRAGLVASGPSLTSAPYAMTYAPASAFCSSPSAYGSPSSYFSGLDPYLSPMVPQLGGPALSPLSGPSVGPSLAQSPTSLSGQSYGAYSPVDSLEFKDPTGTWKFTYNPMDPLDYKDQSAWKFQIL
# HSF1, sequence (Q00613 whole entry): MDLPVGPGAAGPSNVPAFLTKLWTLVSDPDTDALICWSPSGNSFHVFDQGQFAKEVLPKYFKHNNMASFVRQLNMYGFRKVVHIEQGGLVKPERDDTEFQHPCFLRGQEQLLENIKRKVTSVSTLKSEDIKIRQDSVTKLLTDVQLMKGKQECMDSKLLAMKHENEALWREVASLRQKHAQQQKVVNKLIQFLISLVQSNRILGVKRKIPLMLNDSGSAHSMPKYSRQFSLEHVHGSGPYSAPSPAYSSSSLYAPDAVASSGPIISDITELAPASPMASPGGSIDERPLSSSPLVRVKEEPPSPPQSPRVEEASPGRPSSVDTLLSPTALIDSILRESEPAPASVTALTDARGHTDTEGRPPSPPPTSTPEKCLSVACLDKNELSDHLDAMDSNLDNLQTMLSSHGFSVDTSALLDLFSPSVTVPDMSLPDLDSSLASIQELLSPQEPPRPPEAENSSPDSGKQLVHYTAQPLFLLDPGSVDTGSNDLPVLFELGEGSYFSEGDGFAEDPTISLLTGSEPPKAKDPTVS
# ETV1, sequence (P50549 whole entry): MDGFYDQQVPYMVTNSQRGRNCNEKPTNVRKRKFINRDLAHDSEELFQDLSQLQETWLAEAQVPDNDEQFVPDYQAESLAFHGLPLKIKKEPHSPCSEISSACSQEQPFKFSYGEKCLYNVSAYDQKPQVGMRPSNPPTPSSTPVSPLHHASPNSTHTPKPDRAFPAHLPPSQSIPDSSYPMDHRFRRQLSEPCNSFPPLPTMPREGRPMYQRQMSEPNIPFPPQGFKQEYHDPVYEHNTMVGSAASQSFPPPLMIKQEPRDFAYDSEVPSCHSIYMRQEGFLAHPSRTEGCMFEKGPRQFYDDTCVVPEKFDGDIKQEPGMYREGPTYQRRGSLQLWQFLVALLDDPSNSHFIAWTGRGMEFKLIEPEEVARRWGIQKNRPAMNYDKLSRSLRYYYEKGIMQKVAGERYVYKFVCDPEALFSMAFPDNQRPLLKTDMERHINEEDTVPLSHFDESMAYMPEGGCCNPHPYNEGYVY
# ETV6, sequence (P41212 whole entry): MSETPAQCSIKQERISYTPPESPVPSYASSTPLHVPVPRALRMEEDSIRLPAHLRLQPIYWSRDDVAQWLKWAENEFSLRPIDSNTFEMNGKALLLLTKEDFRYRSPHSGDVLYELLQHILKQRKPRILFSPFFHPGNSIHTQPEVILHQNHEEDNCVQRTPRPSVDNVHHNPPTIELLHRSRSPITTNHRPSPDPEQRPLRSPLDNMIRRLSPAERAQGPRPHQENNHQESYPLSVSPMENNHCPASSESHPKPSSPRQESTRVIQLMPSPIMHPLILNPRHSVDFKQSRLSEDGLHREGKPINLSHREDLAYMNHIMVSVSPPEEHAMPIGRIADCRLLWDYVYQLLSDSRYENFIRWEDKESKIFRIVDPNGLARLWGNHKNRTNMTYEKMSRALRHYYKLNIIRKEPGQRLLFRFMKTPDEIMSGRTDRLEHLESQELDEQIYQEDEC
sequence,measurement,setting,value
TATCCC,binding signal,FEV,"1.59 fold enrichment (6-mer frequency, TF over GST control)"
same,binding signal,ETV5,"1.64 fold enrichment (6-mer frequency, TF over GST control)"
same,binding signal,HSF1,"1.61 fold enrichment (6-mer frequency, TF over GST control)"
same,binding signal,SPIC,"1.6 fold enrichment (6-mer frequency, TF over GST control)"
same,binding signal,ELF4,"1.54 fold enrichment (6-mer frequency, TF over GST control)"
same,binding signal,ELK4,"1.64 fold enrichment (6-mer frequency, TF over GST control)"
same,binding signal,ETV2,"1.44 fold enrichment (6-mer frequency, TF over GST control)"
same,binding signal,ELF3,"1.83 fold enrichment (6-mer frequency, TF over GST control)"
same,binding signal,CRX,"2.22 fold enrichment (6-mer frequency, TF over GST control)"
same,binding signal,ETV1,"1.39 fold enrichment (6-mer frequency, TF over GST control)"
same,binding signal,ERF,"1.52 fold enrichment (6-mer frequency, TF over GST control)"
same,binding signal,ETV3L,"1.52 fold enrichment (6-mer frequency, TF over GST control)"
same,binding signal,ETS2,"1.47 fold enrichment (6-mer frequency, TF over GST control)"
same,binding signal,SPDEF,"1.72 fold enrichment (6-mer frequency, TF over GST control)"
same,binding signal,ETV7,"1.53 fold enrichment (6-mer frequency, TF over GST control)"
same,binding signal,ELF5,"2.05 fold enrichment (6-mer frequency, TF over GST control)"
same,binding signal,ETV3,"1.62 fold enrichment (6-mer frequency, TF over GST control)"
same,binding signal,ETV6,"1.51 fold enrichment (6-mer frequency, TF over GST control)"
